# High-throughput results from PubChem.
# TDP1 inh: blocks human tyrosyl-DNA phosphodiesterase 1. Q9NUW8. recombinant TDP1, AlphaScreen DNA substrate cleavage. Potency, µM (titrated, usually from 130 µM), for inactives: top-dose activity change, negative = inhibition, actives largely listed as inhibitors. 350,000 compounds, 0.28% hits. AID 485290; further: potency means the concentration at half of the fitted maximal effect; nearly all actives have a fitted effect of over 40% in size
# Target sequence (Q9NUW8 whole entry, looked up): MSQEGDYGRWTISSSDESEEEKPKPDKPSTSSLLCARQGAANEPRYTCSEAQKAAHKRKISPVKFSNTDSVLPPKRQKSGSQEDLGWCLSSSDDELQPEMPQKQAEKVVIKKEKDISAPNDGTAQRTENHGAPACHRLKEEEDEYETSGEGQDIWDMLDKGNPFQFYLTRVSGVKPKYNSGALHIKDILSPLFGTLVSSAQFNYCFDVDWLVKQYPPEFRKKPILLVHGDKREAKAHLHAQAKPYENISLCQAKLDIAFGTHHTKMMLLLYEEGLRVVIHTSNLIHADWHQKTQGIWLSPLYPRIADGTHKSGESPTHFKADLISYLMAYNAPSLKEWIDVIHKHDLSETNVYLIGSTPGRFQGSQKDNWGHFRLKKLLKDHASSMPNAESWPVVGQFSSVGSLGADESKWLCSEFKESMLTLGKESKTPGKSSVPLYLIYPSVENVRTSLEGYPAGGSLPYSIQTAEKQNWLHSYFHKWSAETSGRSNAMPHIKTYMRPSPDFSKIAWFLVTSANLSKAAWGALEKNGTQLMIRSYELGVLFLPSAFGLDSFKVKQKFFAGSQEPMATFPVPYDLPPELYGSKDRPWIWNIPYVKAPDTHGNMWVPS
#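 AlphaScreen read-out: signal falls as enzyme removes the 3' tyrosine-FITC from a 5'-biotinylated DNA oligo (15 nM, 5 min, RT). Enzyme was E. coli-made recombinant Tdp1 at 1 nM, exposed to compound for 15 min beforehand; beads 10 ug/ml, 10 min.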
# ELG1 repair inh: inhibitors of ELG1-dependent DNA repair in HEK293T cells. Potency, µM (series often up to 46.1 µM), for the others: at the top dose activity change, negative = inhibition, usual class: inhibitors. 330,000 compounds, 2.3% hits. HEK293T ELG1-luciferase reporter, luminescence, 16 h; DNA damage induced by 5-fluorouridine; further: potency means the concentration at half of the fitted maximal effect; nearly all actives have a fitted effect of over 55% in size
#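 Overnight (16 hr) co-exposure of 2,000 cells/well to 5-fluorouridine and compound at 37 °C preceded detection. Luciferase was quantified via ONE-Glo luminescence; loss of signal denotes inhibition.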
# IL-1B inflam inh: blocks inflammasome-driven IL-1 beta release; activity change, % at 57.5 µM; THP-1 LPS/ATP IL-1B secretion, AlphaLISA, 16 h; hits give low values; 360,000 compounds, 4.7% hits; AID 743279; in the data active means activity change below about -50%; inconclusive means mostly about -30% to -49%
#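 THP-1 cells pretreated 1 hr with compounds (up to 57.5 uM final), then stimulated with LPS (250 ng/mL final) plus ATP (1.25 mM final); secreted IL-1B measured by AlphaLISA after 16 hr, decreased signal indicating inhibition.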
# TDP1 cell noCPT: qHTS for Inhibitors of human tyrosyl-DNA phosphodiesterase 1 (TDP1): qHTS in cells in absence of CPT. DT40 Tdp1-/- hTDP1 cells, no CPT, ATP luminescence, 48 h. Potency, µM (doses to about 46.2 µM), without a hit: at the top dose activity change, negative = growth inhibition, actives largely listed as inhibitors. 420,000 compounds, 15% hits; further: potency means the concentration at half of the fitted maximal effect; nearly all actives have a fitted effect of over 55% in size
#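 Growth of hTDP1-complemented DT40 Tdp1-knockout cells is measured by ATP luminescence after at least 48 hr compound exposure at 37 °C, with DMSO substituting for the 20 nM CPT used in the parallel screen.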
# TDP1 cell CPT: growth inhibition of DT40 Tdp1-/-;hTDP1 cells with camptothecin (screen for TDP1 inhibitors); chicken DT40 Tdp1-/-;hTDP1 cells + 20 nM CPT, ATP luminescence, 48 h; 420,000 compounds, 12% hits; Potency, µM (highest dose often 46.2 µM), without a hit: top-dose activity change, negative = growth inhibition, hits mostly inhibitors; further: potency means the concentration at half of the fitted maximal effect; nearly all actives have a fitted effect of over 55% in size
#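 Chicken DT40 Tdp1-/- cells stably complemented with human TDP1 were seeded at 400 cells/well in medium containing 20 nM camptothecin, exposed to pin-transferred compounds, and grown at 37 °C for at least 48 hr. Viability was read as ATP luminescence.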
# Giardia kill: Giardia lamblia killing; 340,000 compounds, 0.15% hits; AID 540267; Giardia lamblia trophozoite viability; activity change, % at 7.66 µM, hits read low; in the data active means activity change below about -80%; inconclusive means between about -30% and that limit;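 further: parasites exposed to compound for two days anaerobically before the ATP read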
#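 Killing of trophozoites was scored by loss of ATP luminescence after a 48 hrs anaerobic exposure to compounds at 37 deg C, using 100 cells per well.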
# Active calls of the source: *; ? = inconclusive; nt = not tested or not shown. The list is not random: actives were taken first. Their share in the collection is about 19%. Unless noted, the call rests on the fitted dose curve; in most records, active means well fitted curve in the direction sought with a large enough effect; inconclusive means small, poorly fitted or top-dose-only effect, or another doubt; inactive means no such curve, though single readings can be large; an effect the other way counts as inactive or inconclusive. On the % scale 0 is the no-effect control and ±100 the full control effect.
SMILES,TDP1 inh,ELG1 repair inh,IL-1B inflam inh,TDP1 cell noCPT,TDP1 cell CPT,Giardia kill
CCOC(=O)c1ccc(NC(=O)CCCc2nc(-c3cc(OC)c(OC)c(OC)c3)no2)cc1,6%,nt,nt,?,?,nt
COc1ccc(CNC(=O)Cn2c(=O)nc(-c3ccccc3)c3ccccc32)cc1OC,6%,nt,nt,16µM*,?,nt
CCN(CC)CCCn1c2c(c(SCC(=O)Nc3ccc(F)c(F)c3)nc1=O)CCC2,0%,12%,-23,-1%,-5%,0
CCCOc1ccc(NC(=O)C(=O)NCCCN2CCOCC2)cc1,nt,nt,nt,-18%,-20%,nt
O=C(CCS(=O)(=O)c1ccc(Br)s1)Nc1cc(C(F)(F)F)cc(C(F)(F)F)c1,-11%,nt,nt,21µM*,15µM*,nt
CCc1ccc(-c2nc(CN3CCC(C(=O)N4CCN(c5ccccc5)CC4)CC3)c(C)o2)cc1,9%,?,?,16µM*,?,-4
O=C(Nc1ccccc1)c1oc2ccccc2c1NC(=O)C1CC1,2%,-2%,-1,?,?,-13
Cc1ccc(-n2c(SCC(=O)Nc3ccc(N4CCOCC4)cc3)nc3ccccc3c2=O)cc1,0%,?,23,?,-26%,5
CN(Cc1ccccc1)S(=O)(=O)c1ccc(Cl)c(C(=O)NCCc2ccccn2)c1,5%,?,2,?,16µM*,8
NC(=O)NC(=O)COC(=O)c1ccc2c(c1)C(=O)N(Cc1ccccc1)C2=O,-3%,6%,41,-11%,-3%,-3
CC12CCC(=O)N1C(C(=O)Nc1nc3ccc(F)cc3s1)CS2 (centres undefined),0%,?,-10,10µM*,-15%,21
O=C1N[C@@H](c2ccccc2)COC(=O)[C@H](Cc2ccc(F)cc2)CC/C=C/C[C@@H]1CC(=O)N(CCO)Cc1ccccc1,1%,?,0,16µM*,?,-30
Cc1ccc2[nH]c(=O)c3cc(C(=O)N(C)Cc4ccco4)sc3c2c1,5%,?,-7,?,?,-14
Cc1cccc(CNc2ncnc3ccc(-c4cccnc4)cc23)c1,0%,0%,nt,18µM*,12µM*,-5
O=C(/C=C/c1ccco1)c1ccc(O)cc1,-3%,?,nt,nt,nt,nt
CC1(C(=O)NS(=O)(=O)C2CC2)CCCN(C(=O)c2cc3ccccc3s2)C1 (centres undefined),nt,nt,14,0.82µM*,0.65µM*,nt
C=C1C(=O)OC(CCCCCCCC)C1C(=O)O (centres undefined),8%,nt,nt,nt,nt,nt
Cc1ccccc1Cc1c(C)nc2nc(SCC(=O)NCCc3ccc(Cl)cc3)nn2c1C,3%,nt,nt,?,16µM*,nt
CCC(C)(C)C1CCc2[nH]nc(C(=O)NN)c2C1 (centres undefined),7%,?,-18,?,-22%,-4
CCCOc1ccc(-c2nnn(CC(=O)c3ccc4c(c3)OCCO4)n2)cc1,2%,?,1,-16%,-7%,-10
COC(=O)CCC(=O)NC1CC(C)(C)Cc2c1cnn2-c1ccc(F)cc1 (centres undefined),0%,-2%,26,?,0.58µM*,-23
